This is an account of results in PubChem BioAssay (NCATS).

The structures appear in SMILES notation. Results filed as inconclusive are left out. Activity calls are given as the source filed them. The call rests on the fitted dose curve; in most records, active means well fitted inhibition curve with a large enough effect; inconclusive means small, poorly fitted or top-dose-only effect; inactive means flat fitted curve, though single readings scatter.

Common to all, as to assay: qHTS profiling for inhibitors of Plasmodium falciparum proliferation (AID 504749); further: nearly all actives have a fitted effect of over 60% in size
Common to all, as to conditions: P. falciparum in erythrocytes, SYBR Green DNA, 72 h; series mostly up to 28.7 µM
(qHTS replaces the single test concentration by a dilution series.)

In one assay the test system is CP268. A digest of the protocol: (§1)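 Quantitative HTS: compounds pinned into medium, infected erythrocytes added (0.3% parasitemia, 2.5% hematocrit), 72 h culture at 37 C under 5% CO2. Saponin/Triton lysis with SYBR Green I, overnight RT, then fluorescence read.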
The subject of another assay is CP269. A digest of the protocol:
as §1

The next assay concerns CP286. The gist of the method: as §1
The subject of the next assay is CP291. The gist of the method:
as §1

Another assay deals with CP297. The gist of the method:
as §1

Another assay has as its system CP305. A digest of the protocol:
as §1

Another assay concerns CP315. The gist of the method:
as §1

Another assay has as its system CP325. A digest of the protocol:
as §1

For the next assay, the system named is CP329. A digest of the protocol:
as §1

The test system of another assay is CP335. A digest of the protocol: as §1
Potency means the concentration at half of the fitted maximal effect.

With `CCN(Cc1ccncc1)C(=O)C(CO)c1ccccc1` (configuration not stated), the Potency result with CP268, in the assay with CP269, with CP286, with CP291, with CP297 and in the assay on CP305 was “inactive” each time. For the same compound, the Potency entry in the assay on CP315, with CP325, in the assay with CP329 and in the assay on CP335 was “inactive” each time.
For the compound `CCCN(CCC)CCc1cccc2c1CC(=O)N2`, the Potency entry in the assay with CP268, in the assay with CP269, with CP286, in the assay with CP291, in the assay on CP297 and in the assay on CP305 was “inactive” throughout. The Potency result with CP315, in the assay on CP325 and with CP329 was “inactive” in each case.
Regarding `Nc1ncn([C@@H]2O[C@H](CO)[C@@H](O)[C@H]2O)c(=O)n1`, the Potency result in the assay on CP268, in the assay with CP269, with CP286, in the assay on CP291, in the assay with CP297 and with CP305 was “inactive” throughout. Moreover, the Potency entry in the assay with CP315, with CP325, with CP329 and in the assay on CP335 was “inactive” in each case.
Turning to `C[C@H](CS)C(=O)N1CCC[C@H]1C(=O)O`, the Potency result in the assay on CP268, in the assay with CP269, with CP286, in the assay with CP291, in the assay on CP297 and with CP305 was “inactive” throughout. Further, the Potency result with CP315, in the assay on CP325, with CP329 and in the assay with CP335 was “inactive” in each case.
For `O=C(O)CCCCCCCC(=O)O`, the Potency entry in the assay with CP268, with CP269, in the assay with CP286, in the assay on CP291, with CP297 and in the assay on CP305 was “inactive” throughout. In addition, the Potency entry in the assay on CP315, in the assay with CP325, in the assay on CP329 and with CP335 was “inactive” in each case.
For the compound `COc1ccc([C@@H]2Sc3ccccc3N(CCN(C)C)C(=O)[C@@H]2OC(C)=O)cc1`, the Potency entry in the assay with CP268, with CP269, in the assay on CP286, in the assay on CP291, in the assay with CP297 and with CP305 was “inactive” in each case. The Potency result with CP315, with CP325, with CP329 and in the assay on CP335 was “inactive” throughout.
`CC(=O)Oc1cc(C(C)C)c(OCCN(C)C)cc1C`: the Potency entry with CP268, in the assay with CP269, in the assay on CP286, with CP291, in the assay on CP297 and in the assay on CP305 was “inactive” throughout. For the same compound, the Potency entry in the assay with CP315, in the assay with CP325 and with CP329 was “inactive” each time.
Turning to `NCCCNCCSP(=O)(O)O`, the Potency result in the assay on CP268, with CP269, with CP286, in the assay with CP291, in the assay on CP297 and in the assay with CP305 was “inactive” each time. For the same compound, the Potency entry in the assay on CP315, in the assay on CP325, with CP329 and in the assay on CP335 was “inactive” in each case.
With `CN1CCN(C2=Nc3ccccc3Oc3ccc(Cl)cc32)CC1`, the Potency entry with CP268, with CP269, in the assay on CP286, with CP291, with CP297 and in the assay with CP305 was “inactive” each time. In addition, the Potency entry in the assay with CP315, with CP325, in the assay with CP329 and in the assay on CP335 was “inactive” in each case.
For the compound `Nc1c2c(nc3ccccc13)CCCC2O` (configuration not stated), the Potency result in the assay with CP268, in the assay with CP269, in the assay with CP286, in the assay with CP291, with CP297 and in the assay on CP305 was “inactive” throughout. In addition, the Potency result in the assay with CP315, in the assay with CP325, in the assay on CP329 and with CP335 was “inactive” each time.
For the compound `CC(C(=O)O)c1ccc(CC2CCCC2=O)cc1` (configuration not stated), the Potency entry with CP268, in the assay with CP269, with CP286, in the assay on CP291, with CP297 and with CP305 was “inactive” in each case. Besides, the Potency entry in the assay on CP315, in the assay on CP325, in the assay with CP329 and in the assay on CP335 was “inactive” throughout.
On to `Cc1nc2c([nH]1)c(=O)n(C)c(=O)n2Cc1ccco1`, for which the Potency entry in the assay on CP268, with CP269, with CP286, in the assay with CP291, in the assay on CP297 and with CP305 was “inactive” in each case. The Potency entry in the assay on CP315, in the assay with CP325, in the assay on CP329 and with CP335 was “inactive” in each case.
Consider `CCCOc1ccccc1-c1nc2n[nH]nc2c(=O)[nH]1`, for which the Potency result in the assay with CP268, in the assay with CP269, in the assay with CP286, in the assay on CP291, in the assay on CP297 and with CP305 was “inactive” in each case. The Potency result in the assay on CP315, in the assay with CP325 and in the assay on CP329 was “inactive” throughout.
Regarding `CC(=O)Nc1nnc(S(N)(=O)=O)s1`, the Potency entry with CP268, in the assay on CP269, in the assay with CP286, in the assay on CP291, in the assay with CP297 and in the assay with CP305 was “inactive” each time. Moreover, the Potency result in the assay with CP315, in the assay on CP325, in the assay on CP329 and in the assay on CP335 was “inactive” throughout.
Take `CNC1(C)C2CCC(C2)C1(C)C` (configuration not stated): the Potency entry in the assay with CP268, in the assay with CP269, in the assay on CP286, in the assay on CP291, with CP297 and in the assay with CP305 was “inactive” throughout. In addition, the Potency result in the assay on CP315, in the assay with CP325 and with CP329 was “inactive” each time.
For `CC(=O)OCC1=C(C(=O)O)N2C(=O)[C@@H](NC(=O)Cc3cccs3)[C@H]2SC1`, the Potency result with CP268, in the assay with CP269, with CP286, in the assay with CP291, in the assay with CP297 and in the assay on CP305 was “inactive” each time. Also, the Potency entry with CP315, in the assay with CP325, with CP329 and with CP335 was “inactive” each time.
`CCn1cc(C(=O)O)c(=O)c2cc3c(cc21)OCO3`: the Potency result in the assay on CP268, in the assay on CP269, in the assay on CP286, with CP291, with CP297 and with CP305 was “inactive” each time. In addition, the Potency entry in the assay with CP315, with CP325, in the assay with CP329 and in the assay on CP335 was “inactive” throughout.
Turning to `C[n+]1cc2c3c(ccc2c2ccc4cc5c(cc4c21)OCO5)OCO3`, the Potency entry with CP268, with CP269, with CP286, in the assay on CP291, in the assay with CP297 and with CP315 was “inactive” throughout. Further, the Potency result in the assay on CP329 and in the assay with CP335 was “inactive” throughout.
On to `O=C(O)CN(CCOCCOCCN(CC(=O)O)CC(=O)O)CC(=O)O`, for which the Potency entry in the assay with CP268, in the assay with CP269, in the assay with CP286, with CP291, in the assay on CP297 and in the assay with CP305 was “inactive” each time. Besides, the Potency entry in the assay with CP315, with CP325, in the assay on CP329 and in the assay with CP335 was “inactive” each time.
As for `COCC(=O)O[C@]1(CCN(C)CCCc2nc3ccccc3[nH]2)CCc2cc(F)ccc2[C@@H]1C(C)C`, the Potency was 5.36 µM (active) in the assay with CP268; 2.69 µM (active) in the assay with CP269; 1.58 µM (active) in the assay on CP286; 4.78 µM (active) with CP291; 0.849 µM (active) with CP297; 6.01 µM (active) in the assay on CP305. Besides, the Potency with CP315 is 6.75 µM (active); with CP325, 6.75 µM (active); in the assay on CP329, 4.78 µM (active); with CP335, 1.9 µM (active).
As to `COc1ccc(CN(CCN(C)C)c2ccccn2)cc1`, the Potency entry in the assay with CP268, with CP269, with CP286, in the assay on CP291, in the assay on CP305 and in the assay with CP315 was “inactive” throughout. Moreover, the Potency entry in the assay on CP325 and with CP329 was “inactive” throughout.
